One may read the Inhibition as the change of the read-out against control, counted positive when it falls.

Potency and affinity values are given separately.

The test system of one test is Staphylococcus aureus. The note with it: Concentration 32 ug.mL-1;; ASSAY_TEST Inhibition of Bacterial Growth; detection method Absorption (OD600); MEDIA CAMHB; plate type 384well; NBS; CORNING #3640; time 18 hr.
For the next test, the system named is Escherichia coli. The conditions noted are these: Concentration 32 ug.mL-1;; ASSAY_TEST Inhibition of Bacterial Growth; detection method Absorption (OD600); MEDIA CAMHB; plate type 384well; NBS; CORNING #3640; time 18 hr.

As for `COc1ccc(NC(=O)Cn2nc3c(SC4CCCCC4)nccn3c2=O)cc1`, the Inhibition with Staphylococcus aureus is recorded as -2.9%; in the test on Escherichia coli, -3.75%.

In the case of `CC(C)c1nnc2c(SCC(=O)Nc3ccc(F)cc3F)nc3ccccc3n12`, the Inhibition in the test on Staphylococcus aureus came out at 6.8%; with Escherichia coli, 1.07%.

Consider `O=C(Cn1nc2c(N3CCOCC3)nccn2c1=O)NCc1ccccc1Cl`, for which the Inhibition in the test with Staphylococcus aureus was 17.61%; with Escherichia coli, 4.36%.

Take `COc1ccc(-c2cc3c4nnc(SCC(=O)Nc5ccc(C)cc5Cl)n4ccn3n2)cc1`: the Inhibition with Staphylococcus aureus is 2.3%; in the test with Escherichia coli, -3.13%.

Consider `COc1ccc(-c2cc3c4nn(CC(=O)Nc5cccc(OC)c5)c(=O)n4ccn3n2)cc1`, for which the figures for the Inhibition in the test with Staphylococcus aureus and with Escherichia coli were -3.02% and -0.95%, respectively.

Take `COc1ccc(-c2cc3c4nnc(SCC(=O)NCc5ccc(Cl)cc5)n4ccn3n2)cc1`: the Inhibition in the test on Staphylococcus aureus was -1.89%; in the test on Escherichia coli, -4.94%.

Regarding `COc1cccc(NC(=O)Cn2nc3c(N4CCCC4)nccn3c2=O)c1`, the Inhibition with Staphylococcus aureus is listed as -2.28%; in the test with Escherichia coli, -3.58%.

Regarding `CCc1nnc2c(S(=O)(=O)N(Cc3ccc(F)cc3)c3ccc(Cl)cc3)cccn12`, the Inhibition in the test on Staphylococcus aureus is 8.89%; with Escherichia coli, -2.23%.

As for `Cc1nnc2c(=O)n(CC(=O)Nc3ccc(Br)cc3)c3ccccc3n12`, the results for the Inhibition with Staphylococcus aureus and with Escherichia coli were -6.47% and 5.5%, respectively.

Regarding `CCOc1ccc(C(=O)CSc2nnc3c(=O)n(-c4ccc(C)c(C)c4)ccn23)cc1`, the Inhibition was 9.97% in the test with Staphylococcus aureus and -11.39% in the test on Escherichia coli.

On to `Cc1ccc(Oc2nccn3c(=O)n(CC(=O)NCCC4=CCCCC4)nc23)cc1`, for which the Inhibition with Staphylococcus aureus is 4.93%; with Escherichia coli, -4.1%.

For the molecule `O=C(Cn1nc2c(SC3CCCCC3)nccn2c1=O)Nc1cccc(Cl)c1`, the Inhibition in the test on Staphylococcus aureus was -15.22%; in the test with Escherichia coli, -17.9%.

Take `Cc1ccc(NC(=O)Cn2nc3c(Sc4ccccc4)nccn3c2=O)c(Br)c1`: the Inhibition with Staphylococcus aureus was -10.94%; in the test on Escherichia coli it was -14.81%.

`Cc1cc(C)cc(Nc2nc(C)cc3nn(CC(=O)Nc4cc(F)cc(F)c4)c(=O)n23)c1`: the Inhibition is recorded as 7.68% in the test with Staphylococcus aureus and -2.61% with Escherichia coli.

Regarding `Cc1ccc(-c2ccc3nn(CC(=O)Nc4ccc(Cl)c(C(F)(F)F)c4)c(=O)n3n2)cc1C`, the Inhibition in the test with Staphylococcus aureus is given as -0.53%; in the test on Escherichia coli, -10.28%.

For `Cc1cccc(NC(=O)Cn2nc3c4cc(-c5ccc(F)cc5)nn4ccn3c2=O)c1C`, the values for the Inhibition with Staphylococcus aureus and in the test on Escherichia coli were -2.18% and -5.27%, respectively.

As for `Cc1ccc(Sc2nccn3c(=O)n(CC(=O)N4CCN(c5ccccc5)CC4)nc23)c(C)c1`, the Inhibition in the test on Staphylococcus aureus is on record as -10.57%; with Escherichia coli, -12.78%.

On to `COc1cc(NC(=O)Cn2nc3c(Oc4ccccc4)nccn3c2=O)cc(OC)c1OC`, for which the Inhibition in the test with Staphylococcus aureus is listed as 13.24%; in the test on Escherichia coli it was 1.16%.

Turning to `CC(C)(C)Sc1ccc2nn(CC(=O)Nc3ccccc3Cl)c(=O)n2n1`, the Inhibition is recorded as 7.11% in the test with Staphylococcus aureus and -2.79% in the test on Escherichia coli.

For the molecule `Cc1cc(NC(=O)Cn2c(=O)c3nnc(C(C)C)n3c3ccccc32)ccc1Br`, the Inhibition worked out at 13.77% in the test on Staphylococcus aureus and 0% in the test with Escherichia coli.

In the case of `COc1cccc(CNC(=O)CCc2nnc3ccc(-c4ccc(C)cc4)nn23)c1`, the Inhibition is recorded as 16.4% with Staphylococcus aureus and -0.37% in the test on Escherichia coli.

On to `Cc1cc2nn(CC(=O)Nc3cc(F)ccc3C)c(=O)n2c(Nc2ccc(F)cc2)n1`, for which the Inhibition in the test on Staphylococcus aureus is reported as 4.25%; in the test on Escherichia coli it was -5.18%.

Consider `Cc1cccc(-c2nc(CSc3nc4ccccc4n4c(C(C)C)nnc34)c(C)o2)c1`, for which the Inhibition with Staphylococcus aureus worked out at 9.08%; in the test on Escherichia coli, 2.13%.

On to `Cc1cc(C)cc(Nc2nc(C)cc3nn(CC(=O)NC4CCCC4)c(=O)n23)c1`, for which the Inhibition in the test on Staphylococcus aureus is 11.66%; in the test on Escherichia coli, 0.01%.

Take `O=C(Cn1nc2c(N3CCSCC3)nc3ccccc3n2c1=O)Nc1ccc(Br)cc1`: the Inhibition is -2.29% in the test on Staphylococcus aureus and -4.32% with Escherichia coli.

As for `O=c1c2sccc2n2c(=O)n(Cc3ccc(Br)cc3)nc2n1Cc1cccs1`, the Inhibition is reported as -10.81% in the test on Staphylococcus aureus and -9.69% in the test on Escherichia coli.

As to `CC(C)Cn1c(=O)c2sccc2n2c(=O)n(Cc3ccc(Cl)cc3)nc12`, the figures for the Inhibition with Staphylococcus aureus and in the test on Escherichia coli were -2.34% and 0.89%, respectively.

As to `Cc1cc2nn(CC(=O)Nc3ccccc3C)c(=O)n2c(Nc2ccc(F)c(C)c2)n1`, the Inhibition in the test with Staphylococcus aureus is on record as 4.45%; in the test with Escherichia coli, -4.23%.

With `COC(=O)c1ccccc1NC(=O)Cn1nc2c3sc(N4CCCC4)nc3ncn2c1=O`, the Inhibition in the test with Staphylococcus aureus is on record as 6.17%; in the test on Escherichia coli it was -6.93%.

With `CCc1nnc2c(SCC(=O)NCc3ccccc3Cl)nc3ccccc3n12`, the Inhibition in the test with Staphylococcus aureus is 4.41%; in the test on Escherichia coli, -6.59%.

For `Cc1ccc(Oc2nccn3c(=O)n(CC(=O)Nc4ccc(Cl)cc4F)nc23)cc1`, the Inhibition was 5.22% with Staphylococcus aureus and -5.2% in the test on Escherichia coli.

`CCc1cccc(C)c1NC(=O)CSc1nnc2ccc(C(=O)Nc3cccc(F)c3)cn12`: the Inhibition turned out to be 1.86% in the test with Staphylococcus aureus and 2% with Escherichia coli.

As to `COc1ccc(NC(=O)Cn2nc3c(SCc4ccc(Cl)cc4)nccn3c2=O)cc1OC`, the Inhibition with Staphylococcus aureus is on record as 6.14%; with Escherichia coli it was -6.36%.

In the case of `COc1ccc(OC)c(NC(=O)Cn2nc3c4c5c(sc4ncn3c2=O)CCCC5)c1`, the Inhibition in the test with Staphylococcus aureus is 3.15%; with Escherichia coli, -1.54%.

In the case of `CCOC(=O)c1ccc(NC(=O)Cn2nc3ccc(SC(C)(C)C)nn3c2=O)cc1`, the results for the Inhibition in the test on Staphylococcus aureus and in the test on Escherichia coli were -4.89% and -11.53%, respectively.

These data come from ChEMBL document CHEMBL4513146, “CO-ADD screening of Karazin Kharkiv National University (Ukraine) compounds”.
